Experimental data as given in the supplement of paper PMC3334620.
Whole data set: some 33,000 sequences, median “E-score (-0.5 to 0.5)” near -0.013, cut for the highest 2% near 0.3. The sample as a whole holds a higher share of the highest values than the screen did.

What follows are sequences tested against T1, Msn1 (UniProt P22148) (assay: PBM E-score (8-mer binding enrichment) (E-score (-0.5 to 0.5)); higher = stronger / more preferred TF binding). Conditions: protein concentration: 200 nM; construct: GST-full length.
T1 sequence: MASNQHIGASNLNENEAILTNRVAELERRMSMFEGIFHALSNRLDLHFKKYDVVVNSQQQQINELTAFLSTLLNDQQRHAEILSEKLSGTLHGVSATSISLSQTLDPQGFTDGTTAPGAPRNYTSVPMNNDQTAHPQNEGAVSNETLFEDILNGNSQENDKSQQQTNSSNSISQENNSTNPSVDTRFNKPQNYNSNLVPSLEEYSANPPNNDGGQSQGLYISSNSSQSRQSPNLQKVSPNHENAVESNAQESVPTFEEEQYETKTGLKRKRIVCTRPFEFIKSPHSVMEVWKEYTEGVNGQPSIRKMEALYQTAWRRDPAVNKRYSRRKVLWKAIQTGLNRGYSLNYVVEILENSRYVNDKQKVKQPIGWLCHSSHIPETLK
Description: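 Universal 'all 10-mer' protein binding microarrays (Agilent AMADID 015681) probed with GST-tagged S. cerevisiae TFs (full-length or DBD) made by in vitro transcription/translation (PURExpress), about 100-200 nM. Bound TF was detected with fluorescent anti-GST. Each ungapped 8-mer (which stands for itself and its reverse complement) is scored by the PBM enrichment score (E-score), a modified Wilcoxon-Mann-Whitney statistic from -0.5 to +0.5, computed with the Universal PBM Analysis Suite. Scale: above 0.35 generally sequence-specific binding.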
For GTGATCTA, the “PBM E-score” value was 0.00906.
In the case of ATTTGTTA, the “PBM E-score” value is reported as 0.087.
In the case of AGCAATTG, the “PBM E-score” value is reported as 0.00301.
In the case of CGAAGACA, the “PBM E-score” value is reported as 0.259.
In the case of CTGACATA, the “PBM E-score” value is reported as 0.269.
For GCCGGTCC, the “PBM E-score” value was -0.233.
For CATTTGTA, the “PBM E-score” value was 0.36.
ACCACAGA was tested, and the “PBM E-score” value was 0.0742.
For TAGACAGA, the “PBM E-score” value was 0.177.
AAGACACA was tested, and the “PBM E-score” value was 0.169.
In the case of CGACAAGA, the “PBM E-score” value is reported as 0.121.
For ACTTATAA, the “PBM E-score” value was 0.333.
For CGTGGACA, the “PBM E-score” value was 0.408.
With AAGGTACA the “PBM E-score” value was 0.166.
For ACTTGTCC, the “PBM E-score” value was 0.467.
In the case of GTATGGAC, the “PBM E-score” value is reported as 0.335.
With GATTAATA the “PBM E-score” value was 0.143.
With CGCAAACA the “PBM E-score” value was 0.143.
ACGCAAGC was tested, and the “PBM E-score” value was -0.0684.
ATCCGGAC was tested, and the “PBM E-score” value was 0.297.
For GTCGTCTA, the “PBM E-score” value was -0.00305.
With ATAAAGCC the “PBM E-score” value was -0.151.
For ACCAGGAA, the “PBM E-score” value was -0.0403.
AACGGACT was tested, and the “PBM E-score” value was -0.00389.
With GAGCCTTA the “PBM E-score” value was -0.168.
With AATCTAAG the “PBM E-score” value was 0.00698.
With CGAGCACG the “PBM E-score” value was -0.175.
AGACAAAC was tested, and the “PBM E-score” value was 0.446.
With GAGGACTC the “PBM E-score” value was -0.078.
TGGCCCAA was tested, and the “PBM E-score” value was -0.0694.
For CCGGGATC, the “PBM E-score” value was 0.0583.
For ACTTTGTA, the “PBM E-score” value was 0.129.
In the case of ACCCACGG, the “PBM E-score” value is reported as -0.17.
AAAACACC was tested, and the “PBM E-score” value was 0.0787.
For AAAGACTT, the “PBM E-score” value was 0.0779.
For GGCGAGGA, the “PBM E-score” value was -0.0575.
In the case of AGACATAG, the “PBM E-score” value is reported as 0.32.
With CGAGTGCG the “PBM E-score” value was 0.0204.
With ATATTCCG the “PBM E-score” value was 0.321.
With AGACAAGG the “PBM E-score” value was 0.162.
ACATGTCG was tested, and the “PBM E-score” value was 0.311.
In the case of CTCTGATA, the “PBM E-score” value is reported as 0.112.
AATTTCCT was tested, and the “PBM E-score” value was 0.0244.
With ATTATAAT the “PBM E-score” value was 0.307.
With ATAGACAG the “PBM E-score” value was 0.202.
With CTTGTCAA the “PBM E-score” value was 0.162.
With AAAATGGG the “PBM E-score” value was 0.182.
With GCATAAAA the “PBM E-score” value was 0.128.
With GCCATTGA the “PBM E-score” value was 0.00063.
AAGTCCTA was tested, and the “PBM E-score” value was 0.409.
With ACGTTAGT the “PBM E-score” value was 0.0228.
For TGAGGCCA, the “PBM E-score” value was -0.117.
With GAGATCAC the “PBM E-score” value was -0.035.
In the case of GCCAAGCA, the “PBM E-score” value is reported as -0.199.
With ATACAATA the “PBM E-score” value was 0.114.
For CGTGGAAA, the “PBM E-score” value was 0.0488.
For CAAAAAGA, the “PBM E-score” value was 0.0247.
For AATCCTTA, the “PBM E-score” value was -0.134.
For CGTATTGA, the “PBM E-score” value was -0.0137.
ACAGTCGA was tested, and the “PBM E-score” value was -0.0747.
For AGAGCCGC, the “PBM E-score” value was -0.0659.
ATGGGCAA was tested, and the “PBM E-score” value was 0.0683.
With GCATGGGC the “PBM E-score” value was -0.183.
With CTAATGTC the “PBM E-score” value was 0.378.
With ATGCGTGC the “PBM E-score” value was -0.0193.
For CTTGGGCC, the “PBM E-score” value was -0.266.
In the case of GCACAAAC, the “PBM E-score” value is reported as 0.0596.
With CTCTTACC the “PBM E-score” value was 0.0706.
ACAAAAGG was tested, and the “PBM E-score” value was 0.229.
With AGGACAGG the “PBM E-score” value was 0.28.
In the case of GCGGGACC, the “PBM E-score” value is reported as -0.22.
With GGGACAAC the “PBM E-score” value was 0.375.
CAATTGTA was tested, and the “PBM E-score” value was 0.184.
With CTGGACAC the “PBM E-score” value was 0.29.
For GCATCCAA, the “PBM E-score” value was -0.225.
For AAATACCA, the “PBM E-score” value was -0.0306.
In the case of ATGCTGTC, the “PBM E-score” value is reported as 0.0368.
With CGCTACAC the “PBM E-score” value was -0.231.
In the case of GCCTAAAC, the “PBM E-score” value is reported as 0.0003.
AACGAATA was tested, and the “PBM E-score” value was -0.0354.
CATGTCAC was tested, and the “PBM E-score” value was 0.291.
In the case of TGACACAA, the “PBM E-score” value is reported as 0.183.
With GGCACTAC the “PBM E-score” value was -0.284.
In the case of ATAAATTG, the “PBM E-score” value is reported as 0.225.
In the case of ATGTCCAG, the “PBM E-score” value is reported as 0.457.
For CAACGACC, the “PBM E-score” value was -0.156.
